# PKA kinase inh: inhibitors of human protein kinase A. P17612. AID 524. hit rate 0.1% among 65,000. PKA Kemptide phosphorylation, Kinase-Glo ATP luminescence. inhibition, % at 6 µM;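 active = inhibition above the screen-wide mean inhibition plus 3 SD, cut at about 21% in these data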
# mHtt clearance: mutant huntingtin protein clearance; AID 853; hit rate 0.42% among 47,000; HeLa Exon1htt(103Q)mCFP, aggregate imaging; zero = plate's median compound well; inhibition, % at 1.5 µM;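 active = inhibition of aggregate fluorescence above about 70%, also judged a hit by eye on the cell image, limit read from the data, passing the limit was not always enough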;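 also: cells exposed to compound for three days before fixation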
# HER2 expr 66K: Her2 kinase expression inhibition. P04626. SKBR-3 HER2 protein level, AlphaScreen, 18-24 h; stronger effect = lower value. hit rate 0.69% among 65,000. HER2 level % of control, % at 10 µM. AID 645;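 active = HER2 level under 5% of the carrier-only control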;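 also: 100% = DMSO carrier and 0% = 500 nM PU-H71 HSP90 inhibitor; lower value means stronger loss of Her2 protein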
# JNK3 blocker: inhibitors of human JNK3 kinase; P53779; AID 746; hit rate 0.61% among 60,000; purified JNK3 kinase activity, HTS; inhibition, % at 8 µM; in the data active = inhibition above about 17%;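 also: 0% = DMSO and 100% = reference inhibitor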
# Target sequence (P53779 whole entry, looked up): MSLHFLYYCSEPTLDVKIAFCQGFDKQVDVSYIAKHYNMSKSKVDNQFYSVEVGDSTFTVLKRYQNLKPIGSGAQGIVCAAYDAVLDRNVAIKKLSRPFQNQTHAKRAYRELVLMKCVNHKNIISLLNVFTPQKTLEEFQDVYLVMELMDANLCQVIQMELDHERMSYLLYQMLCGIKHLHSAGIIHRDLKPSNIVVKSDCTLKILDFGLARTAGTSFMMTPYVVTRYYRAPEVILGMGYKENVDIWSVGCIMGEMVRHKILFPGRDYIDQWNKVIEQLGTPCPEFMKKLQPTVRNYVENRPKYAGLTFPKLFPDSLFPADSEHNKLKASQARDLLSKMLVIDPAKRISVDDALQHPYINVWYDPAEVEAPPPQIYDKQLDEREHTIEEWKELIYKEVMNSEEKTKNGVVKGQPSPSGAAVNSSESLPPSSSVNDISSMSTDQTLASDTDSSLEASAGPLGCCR
# SKBR3 24h inh: SK-BR-3 proliferation inhibitors | SK-BR-3 viability, CellTiter-Glo ATP luminescence, 24 h; stronger effect = lower value | viability, % at 10 µM | hit rate 0.47% among 41,000 | AID 847;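 active = viability at or below the median of all test compounds minus 3 SD, in both replicates if run twice, cut at about 45% in these data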;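 also: 100% = median untreated cell wells and 0% = median positive control drug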
# ROCK2 blocker: blocks human Rho kinase 2 activity. AID 604. O75116. hit rate 0.35% among 60,000. purified ROCK2, Kinase-Glo ATP depletion luminescence. inhibition, % at 6 µM;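 active = inhibition above the screen-wide mean inhibition plus 3 SD, cut at about 18% in these data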;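 also: plate controls were DMSO wells for no effect and Y-27632 control wells after no-enzyme background subtraction for full effect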
# The depositor's hits bear a star; nt = not tested or not shown. Compounds with a hit are over-represented: about 1.4% of the library has one in this group of screens.
SMILES,PKA kinase inh,mHtt clearance,HER2 expr 66K,JNK3 blocker,SKBR3 24h inh,ROCK2 blocker
COc1cc(C2SCC(=O)Nc3c2c(=O)[nH]n3C2CCCCCC2)cc(OC)c1OC (configuration not stated),9,nt,152,nt,110,nt
CCCNC(=O)N1C2CCC1CC(O)(c1cccnc1)C2 (configuration not stated),0,14,120,-6,nt,5
CCCCCn1c(N)c(C(=O)NCCN2CCOCC2)c2nc3ccccc3nc21,1,nt,37,-1,nt,1
CCn1c(O)c(C(=O)CC2NCCc3ccccc32)c(=O)n(CC)c1=S (configuration not stated),-12,-18,-17*,-2,3.2*,-6
CN1CCN(c2ccc(C(N)=O)cc2N)CC1,-6,nt,-20*,-3,75,-5
O=P(NS(=O)(=O)c1ccc(Br)cc1)(Oc1ccccc1)Oc1ccccc1,nt,19,nt,nt,nt,nt
CCCCCCn1c(N)c(C(=O)NCCN2CCOCC2)c2nc3ccccc3nc21,-9,-74,-5.8*,-1,2.3*,-9
CCC1(CC)C(=O)NC(=NCCc2c[nH]c3ccccc23)NC1=O,-6,-6,78,0,123,-3
CC(C)[C@H]1C(=O)N2CCC[C@H]2[C@]2(O)O[C@](NC(=O)[C@@H]3C=C4c5cccc6[nH]cc(c56)C[C@H]4N(C)C3)(C(C)C)C(=O)N12,4,nt,105,-5,90,36*
Cc1[nH]c2ccccc2c1C1=CCNCC1,18,nt,107,-5,nt,26*
CCOC(=O)c1c(NC(=O)c2c(N)n(CCCOC)c3nc4ccccc4nc23)sc2c1CCCC2,nt,13,nt,nt,nt,nt
O=c1cccc2n1CC1CC2CN(C(c2ccccc2)c2sc3ncnn3c2O)C1 (configuration not stated),-2,nt,107,6,nt,2
CCOC(=O)C1=C(N)OC2=C(C(=O)CC(C)(C)C2)C12C(=O)Nc1ccccc12 (configuration not stated),9,30,100,10,nt,7
CCN1CCC(O)(c2ccccc2)C(C(=O)c2ccccc2)C1 (configuration not stated),nt,87*,nt,nt,nt,nt
CCOC(=O)c1c(NC(=O)C(c2ccccc2)c2ccccc2)sc2c1C1CCN2CC1,nt,75*,nt,nt,nt,nt
CCn1nc(-c2cccs2)nc2c(=O)n(C)c(=O)nc1-2,2,nt,-0.1*,47*,27*,69*
CCCCc1ccc2[nH]cc(CCN)c2c1,-2,75*,80,3,46,-7
CCOc1ccc(-n2c(O)c(C=NCCN3CCNCC3)c(=O)[nH]c2=O)cc1,4,nt,98,7,88,4
